Test results: PubChem BioAssay (NCATS)
Inconclusive results are not listed. Unmarked numbers belong to inactive results. Active and inactive are the calls of the source. Calls come from the whole dose curve; as a rule, active = well fitted curve in the direction sought with a large enough effect; inconclusive = small, poorly fitted or top-dose-only effect, or another doubt; inactive = no such curve, though single readings can be large; an effect the other way counts as inactive or inconclusive.

Tested on: Zika virus NS2B-NS3 protease (unlinked complex)
Test: Primary screen GU Rhodamine qHTS for Zika virus inhibitors: Unlinked NS2B-NS3 protease assay (AID 1347159); note: nearly all actives have a fitted effect of over 60% in size; note: potency is the fitted concentration of half-maximal effect; for activity change, negative = inhibition: % is set by controls: 0 for no effect and ±100 for the full control effect
Conditions: Recombinant ZIKV NS2B-NS3 protease, Rhodamine110 substrate fluorescence; series mostly up to 107 µM; activity change, negative = inhibition: at the top concentration
Summary of the method: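 Unlinked NS2B/NS3, 25 nM; Rhod110 peptide, 1.5 microM; compounds, up to 114 microM. Reaction run 15 min at RT in 10 mM Tris-HCl pH 8.0, 0.01% Tween 20; kinetic fluorescence change fitted with a 4-parameter Hill model.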

| Structure (SMILES) | activity change, negative = inhibition [%] | Potency |
| --- | --- | --- |
| COc1ccc2cc(-c3nc(-c4ccc(S(C)=O)cc4)[nH]c3-c3ccncc3)ccc2c1 (stereo not drawn) | -18.3 | – |
| CCN(CC)CCNC(=O)c1ccc(N)cc1 | 52.2 | – |
| CC1CCC(C(=O)N(c2cc(C#CC(C)(C)C)sc2C(=O)O)C2CCC(O)CC2)CC1 (stereo not drawn) | – | 7.94 µM (active) |
| NC(=O)c1ccc2nc(-c3ccc(Oc4ccc(Cl)cc4)cc3)[nH]c2c1 | 0 | – |

Tested on: Zika virus NS2B-NS3 protease (linked construct)
Test: Primary screen NINDS Rhodamine qHTS for Zika virus inhibitors (AID 1347160); note: nearly all actives have a fitted effect of over 55% in size; note: potency is the fitted concentration of half-maximal effect; for activity change, negative = inhibition: % is set by controls: 0 for no effect and ±100 for the full control effect
Conditions: purified NS2B-NS3 protease, Rhodamine110 substrate fluorescence; series mostly up to 57.1 µM; activity change, negative = inhibition: at the top concentration
Summary of the method: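 Single-chain NS2B-NS3 protease, 25 nM, pH 8.0; compounds preincubated 15 min. Activity: Rhodamine110 release from 1.5 microM substrate over 15 min, room temperature, data fitted to 4-parameter Hill.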

| Structure (SMILES) | activity change, negative = inhibition [%] | Potency |
| --- | --- | --- |
| O=C(O)CCc1nc(-c2ccccc2)c(-c2ccccc2)o1 | -7.72 | – |
| COc1ccc2cc(-c3nc(-c4ccc(S(C)=O)cc4)[nH]c3-c3ccncc3)ccc2c1 (stereo not drawn) | 5.96 | – |
| COc1ncc(-c2ccc3nccc(-c4ccnnc4)c3c2)cc1NS(=O)(=O)c1ccc(F)cc1F | -17.8 | – |
| CCN(CC)CCNC(=O)c1ccc(N)cc1 | 26.3 | – |
| COc1cc(Nc2ncc(F)c(Nc3ccc4c(n3)NC(=O)C(C)(C)O4)n2)cc(OC)c1OC | 68.2 | – |
| CC[C@]1(O)C[C@@H]2CN(CCc3c([nH]c4ccccc34)[C@@](C(=O)OC)(c3cc4c(cc3OC)N(C)[C@H]3[C@@](O)(C(=O)OC)[C@H](OC(C)=O)[C@]5(CC)C=CCN6CC[C@]43[C@@H]65)C2)C1 | 112 | – |
| CCOC(=O)C1=C(N)Oc2ccc(Br)cc2C1C(C#N)C(=O)OCC (stereo not drawn) | – | inactive |
| Cc1ccn(-c2ccc(-c3ncco3)cc2)c(=O)c1-c1ccc2nc(N)ncc2c1 | -10.7 | – |
| O=C(O)C(O)Cc1ccc(O)c(O)c1 (stereo not drawn) | – | 3.49 µM (active) |

Tested on: not listed separately
Test: Confirmatory screen NINDS Rhodamine qHTS for Zika virus inhibitors (AID 1347161); note: nearly all actives have a fitted effect of over 60% in size; note: potency is the fitted concentration of half-maximal effect;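 for activity change, negative = inhibition: purified Zika NS2B-NS3 protease with linked NS2B cofactor domain and Rhodamine110 peptide substrate; plate controls were no-inhibitor control for no effect and no-enzyme control for full effect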
Conditions: purified enzyme assay, Rhodamine110 substrate fluorescence, 15 min; series mostly up to 114 µM; activity change, negative = inhibition: at the top concentration
Summary of the method: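 Purified NS2B-NS3 protease with the NS2B hydrophilic domain joined by a flexible linker (25 nM) in 10 mM Tris-HCl pH 8.0, 0.01% Tween 20, preincubated 15 min at RT with compound; Rhodamine110 peptide substrate 1.5 µM; fluorescence change over 15 min; 4-parameter Hill fit.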

| Structure (SMILES) | Potency | activity change, negative = inhibition |
| --- | --- | --- |
| Cc1cc(OCCCc2c(C(=O)O)n(Cc3cccnc3)c3c(-c4c(COc5ccc(N6CCN([S+](C)(=O)[O-])CC6)cc5)nn(C)c4C)cccc23)cc(C)c1Cl | 3.11 µM (active) | – |
| CC1CCC(C(=O)N(c2cc(C#CC(C)(C)C)sc2C(=O)O)C2CCC(O)CC2)CC1 (stereo not drawn) | 5.53 µM (active) | – |
| CN(C)c1cc(NC(=O)CNC(C)(C)C)c(O)c2c1C[C@@H]1C[C@H]3[C@H](N(C)C)C(=O)C(C(N)=O)=C(O)[C@@]3(O)C(=O)C1=C2O | 4.41 µM (active) | – |
| O=c1c(O)c(-c2ccc(O)cc2)oc2cc(O)cc(O)c12 | – | 9.28% [at 64.7 µM] |
| O=C(O)c1c(Cl)c(Cl)c(Cl)c(Cl)c1-c1c2cc(I)c(=O)c(I)c-2oc2c(I)c(O)c(I)cc12 | – | 2.3% |
| Cc1ccn(-c2ccc(-c3ncco3)cc2)c(=O)c1-c1ccc2nc(N)ncc2c1 | 49.3 µM (active) | – |

Molecular target: Lysine-specific demethylase 5B (Homo sapiens) (UniProt Q9UGL1)
Sequence (Q9UGL1 whole entry, looked up): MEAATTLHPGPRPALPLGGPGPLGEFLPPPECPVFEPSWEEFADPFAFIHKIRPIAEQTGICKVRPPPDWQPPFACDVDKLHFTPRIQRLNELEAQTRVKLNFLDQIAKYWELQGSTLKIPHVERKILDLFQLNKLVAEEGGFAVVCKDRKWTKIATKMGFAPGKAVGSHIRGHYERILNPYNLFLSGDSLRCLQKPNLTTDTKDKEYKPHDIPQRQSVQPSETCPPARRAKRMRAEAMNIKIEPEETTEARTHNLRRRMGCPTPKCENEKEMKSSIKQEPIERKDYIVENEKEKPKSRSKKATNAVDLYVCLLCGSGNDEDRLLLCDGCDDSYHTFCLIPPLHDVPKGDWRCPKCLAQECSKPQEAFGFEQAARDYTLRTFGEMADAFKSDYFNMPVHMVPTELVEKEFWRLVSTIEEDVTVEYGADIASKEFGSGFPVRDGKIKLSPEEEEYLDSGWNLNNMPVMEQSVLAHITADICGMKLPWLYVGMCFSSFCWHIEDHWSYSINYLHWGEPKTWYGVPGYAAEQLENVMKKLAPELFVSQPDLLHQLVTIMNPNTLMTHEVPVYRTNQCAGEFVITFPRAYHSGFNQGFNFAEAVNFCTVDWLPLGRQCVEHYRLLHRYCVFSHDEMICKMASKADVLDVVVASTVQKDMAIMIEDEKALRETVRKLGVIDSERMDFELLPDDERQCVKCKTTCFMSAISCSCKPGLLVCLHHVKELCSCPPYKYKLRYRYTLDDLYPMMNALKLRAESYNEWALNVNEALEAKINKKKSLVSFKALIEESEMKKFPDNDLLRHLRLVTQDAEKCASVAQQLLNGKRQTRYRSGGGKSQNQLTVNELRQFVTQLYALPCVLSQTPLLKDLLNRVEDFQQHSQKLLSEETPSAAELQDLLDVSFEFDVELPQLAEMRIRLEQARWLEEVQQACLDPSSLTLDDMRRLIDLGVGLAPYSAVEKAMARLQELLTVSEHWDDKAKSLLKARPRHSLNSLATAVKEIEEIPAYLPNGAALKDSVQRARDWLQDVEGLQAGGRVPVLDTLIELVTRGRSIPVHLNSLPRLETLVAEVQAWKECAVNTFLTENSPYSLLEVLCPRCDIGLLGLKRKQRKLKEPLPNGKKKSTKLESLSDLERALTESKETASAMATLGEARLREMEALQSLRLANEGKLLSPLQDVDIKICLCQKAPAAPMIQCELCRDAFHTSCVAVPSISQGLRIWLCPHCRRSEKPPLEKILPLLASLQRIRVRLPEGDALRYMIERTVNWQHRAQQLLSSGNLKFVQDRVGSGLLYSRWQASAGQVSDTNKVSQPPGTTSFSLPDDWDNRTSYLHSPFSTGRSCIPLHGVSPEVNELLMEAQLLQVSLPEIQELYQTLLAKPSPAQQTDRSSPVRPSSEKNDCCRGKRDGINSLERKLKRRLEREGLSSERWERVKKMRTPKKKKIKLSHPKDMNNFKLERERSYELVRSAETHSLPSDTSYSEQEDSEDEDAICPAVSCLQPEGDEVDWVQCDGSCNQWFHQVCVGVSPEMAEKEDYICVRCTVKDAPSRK
Test: Optimization screen for KDM5B Histone Demethylases FDH coupled qHTS against the LOPAC library (AID 1347166); note: 0% is about no effect
Conditions: KDM5B demethylation, FDH-coupled NADH fluorescence (FDH is formaldehyde dehydrogenase); series mostly up to 57.5 µM; activity, negative = inhibition: at the top concentration
Summary of the method: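 KDM5BDeltaAP (200nM final) in 50mM HEPES pH 7.5, 0.01% Tween-20 was preincubated with compound for 10 min at room temperature. A substrate mix of 12.5uM H3K4Me3, 25uM a-ketoglutarate, ascorbate, Fe2+, NAD+ and formaldehyde dehydrogenase was then added. NADH fluorescence (340/450 nm) was read initially and after 30 min.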

| Structure (SMILES) | activity, negative = inhibition [%] | outcome |
| --- | --- | --- |
| COc1ccc(Cc2nccc3cc(OC)c(OC)cc23)cc1OC | -5.44 | – |
| CC(C)OC(=O)C(C)(C)Oc1ccc(C(=O)c2ccc(Cl)cc2)cc1 | -8.8 | – |
| O=c1cc(-c2ccc(O)cc2)oc2cc(O)cc(O)c12 | -16.5 | – |
| O=C1NCC2(CCN(CCc3ccccc3)CC2)O1 | -4.69 | – |
| C[N+](C)(C)CCCCCC[N+](C)(C)C | – | inactive |
| CCN(CC)CCNC(=O)c1ccc(N)cc1 | -4.77 | – |
| CCN(CC)C(=O)c1ccc(O)c(OC)c1 | -2.84 | – |
| NC(N)=Nc1nc(CSCC/C(N)=N/S(N)(=O)=O)cs1 | -5.78 | – |
| CC(=O)c1ccc(S(=O)(=O)NC(=O)NC2CCCCC2)cc1 | -1.1 | – |
| O=C(NCCN1CCOCC1)c1ccc(Cl)cc1 | -3.88 | – |
| CCn1cc(C(=O)O)c(=O)c2ccc(C)nc21 | -8.86 | – |
| COc1cccc(-c2cc(=O)c3ccccc3o2)c1N | -11.8 | – |
| CCCCCN(C)CCC(O)(P(=O)(O)O)P(=O)(O)O | -9.85 | – |
| CCCCC1C(=O)N(c2ccccc2)N(c2ccccc2)C1=O | -10.5 | – |
| Cc1cccc(C)c1OCC(C)N (stereo not drawn) | -8.36 | – |
| NCCS | -22.5 | – |
| CCN(CC)CCOC(=O)c1ccc(N)cc1 | -11.9 | – |
| O=C1NC(=O)C(c2ccccc2)(c2ccccc2)N1 | – | inactive |
| CC(C)(C)c1ccc(C(O)CCCN2CCC(C(O)(c3ccccc3)c3ccccc3)CC2)cc1 (stereo not drawn) | -7.6 | – |

Tested on: not listed separately
Test: Vero cells viability qHTS for Zika virus inhibitors (AID 1347167); note: % is set by controls: 0 for no effect and ±100 for the full control effect
Conditions: cytotoxicity counter-screen (Zika); series mostly up to 45.9 µM; activity change, negative = cytotoxicity: at the top concentration
Summary of the method: (§1)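 qHTS titration; 24-48 h compound exposure, 37 degrees C/5% CO2; DMEM, 4% FBS; CellTiter Glo ATP luminescence.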

| Structure (SMILES) | activity change, negative = cytotoxicity [%] |
| --- | --- |
| COc1ccc2cc(-c3nc(-c4ccc(S(C)=O)cc4)[nH]c3-c3ccncc3)ccc2c1 (stereo not drawn) | -3.24 |
| CC1CCC(C(=O)N(c2cc(C#CC(C)(C)C)sc2C(=O)O)C2CCC(O)CC2)CC1 (stereo not drawn) | -3.09 |
| CN(C)c1cc(NC(=O)CNC(C)(C)C)c(O)c2c1C[C@@H]1C[C@H]3[C@H](N(C)C)C(=O)C(C(N)=O)=C(O)[C@@]3(O)C(=O)C1=C2O | -2.12 |
| Cc1ccn(-c2ccc(-c3ncco3)cc2)c(=O)c1-c1ccc2nc(N)ncc2c1 | -10.3 |
| NC(=O)c1ccc2nc(-c3ccc(Oc4ccc(Cl)cc4)cc3)[nH]c2c1 | -3.37 |

Tested on: not listed separately
Test: HepG2 cells viability qHTS for Zika virus inhibitors (AID 1347168); note: % is set by controls: 0 for no effect and ±100 for the full control effect
Conditions: Zika counter-screen; series mostly up to 45.9 µM; activity change, negative = cytotoxicity: at the top concentration
Summary of the method: as §1

| Structure (SMILES) | activity change, negative = cytotoxicity [%] |
| --- | --- |
| Cc1cc(OCCCc2c(C(=O)O)n(Cc3cccnc3)c3c(-c4c(COc5ccc(N6CCN([S+](C)(=O)[O-])CC6)cc5)nn(C)c4C)cccc23)cc(C)c1Cl | -20.7 |
| CC1CCC(C(=O)N(c2cc(C#CC(C)(C)C)sc2C(=O)O)C2CCC(O)CC2)CC1 (stereo not drawn) | 16.4 |
| CN(C)c1cc(NC(=O)CNC(C)(C)C)c(O)c2c1C[C@@H]1C[C@H]3[C@H](N(C)C)C(=O)C(C(N)=O)=C(O)[C@@]3(O)C(=O)C1=C2O | -14.5 |
| Cc1ccn(-c2ccc(-c3ncco3)cc2)c(=O)c1-c1ccc2nc(N)ncc2c1 | -2.63 |
| NC(=O)c1ccc2nc(-c3ccc(Oc4ccc(Cl)cc4)cc3)[nH]c2c1 | -21.8 |
